Compound activity as filed in PubChem BioAssay.
EPAC1 antag – qHTS for Antagonist of cAMP-regulated guanine nucleotide exchange factor 3 (EPAC1): primary screen; Rap guanine nucleotide exchange factor 3 (Homo sapiens), O95398; EPAC1 GEF assay, Rap1b-BODIPY-GDP exchange fluorescence; Potency, µM (series often up to 115 µM), inactives show at the top dose activity change, negative = inhibition, most hits filed as inhibitors; hit rate 0.14% among 360,000; AID 720709, 2013;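 note: plate controls were vehicle for no effect and positive control for full effect; nearly all actives have a fitted effect of over 50% in size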
EPAC1 agonist – qHTS for Agonist of cAMP-regulated guanine nucleotide exchange factor 3 (EPAC1): primary screen; AID 720707, 2013; EPAC1 agonist qHTS, biochemical assay; response scale: 100% = response to 6.5 mM cAMP; hit rate 0.073% among 360,000; Rap guanine nucleotide exchange factor 3 (Homo sapiens), O95398; Potency, µM (highest dose often 154 µM), for inactives: top-dose activation, actives largely listed as activators; note: nearly all actives have a fitted effect of over 60% in size
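Read-out is the fluorescence drop as BODIPY-GDP leaves Rap1B (480 nm excitation, 540 nm emission), recorded every 5 minutes over 30 minutes. Reactions held 100 nM EPAC1, 250 nM Rap1B–BODIPY-GDP and 50 uM GDP, with 6.5 mM cAMP setting full activation.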
EPAC2 antag – qHTS for Antagonist of cAMP-regulated guanine nucleotide exchange factor 2 (EPAC2): primary screen; EPAC2 GEF exchange of Rap1B-BODIPY-GDP, fluorescence; Rap guanine nucleotide exchange factor 4 (Homo sapiens), Q8WZA2; Potency, µM (titrated, usually from 114 µM), for inactives: at the highest dose activity, negative = inhibition, usual class: inhibitors; hit rate 0.18% among 360,000; AID 720708, 2013; note: % is set by controls: 0 for no effect and ±100 for the full control effect; nearly all actives have a fitted effect of over 45% in size
Target sequence (Q8WZA2 whole entry, looked up): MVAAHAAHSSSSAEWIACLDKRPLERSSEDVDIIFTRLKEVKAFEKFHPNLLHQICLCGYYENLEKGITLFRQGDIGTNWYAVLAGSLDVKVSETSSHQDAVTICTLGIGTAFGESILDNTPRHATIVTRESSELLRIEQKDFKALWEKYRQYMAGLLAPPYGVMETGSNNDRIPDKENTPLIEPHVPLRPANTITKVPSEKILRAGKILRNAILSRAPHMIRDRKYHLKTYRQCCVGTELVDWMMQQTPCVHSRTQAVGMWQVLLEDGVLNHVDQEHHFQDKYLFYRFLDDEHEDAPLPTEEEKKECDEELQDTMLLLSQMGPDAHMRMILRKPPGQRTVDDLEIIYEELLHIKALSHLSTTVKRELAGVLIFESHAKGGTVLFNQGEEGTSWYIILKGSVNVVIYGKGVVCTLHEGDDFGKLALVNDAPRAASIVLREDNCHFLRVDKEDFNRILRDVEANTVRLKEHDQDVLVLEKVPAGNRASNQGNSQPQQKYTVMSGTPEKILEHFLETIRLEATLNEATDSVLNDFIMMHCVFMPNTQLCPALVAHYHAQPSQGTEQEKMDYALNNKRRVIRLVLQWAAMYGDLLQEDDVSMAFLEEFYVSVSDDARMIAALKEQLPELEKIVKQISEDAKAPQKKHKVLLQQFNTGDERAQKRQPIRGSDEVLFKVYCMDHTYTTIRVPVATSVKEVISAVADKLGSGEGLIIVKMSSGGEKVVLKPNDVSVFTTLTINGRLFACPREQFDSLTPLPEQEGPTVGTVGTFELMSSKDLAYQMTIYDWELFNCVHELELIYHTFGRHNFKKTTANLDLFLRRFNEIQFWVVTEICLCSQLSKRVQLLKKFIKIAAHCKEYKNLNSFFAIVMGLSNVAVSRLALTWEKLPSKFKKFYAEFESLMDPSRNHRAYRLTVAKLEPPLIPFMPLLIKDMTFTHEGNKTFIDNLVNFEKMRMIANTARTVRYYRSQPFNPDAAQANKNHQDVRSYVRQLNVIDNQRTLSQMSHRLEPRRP
USP1-UAF1 inh – Inhibitors of USP1/UAF1: Primary Screen. Ubiquitin carboxyl-terminal hydrolase 1 (Homo sapiens), O94782. recombinant USP1/UAF1, Ub-Rhodamine cleavage fluorescence. hit rate 0.23% among 390,000. AID 743255, 2014. Potency, µM (highest dose often 57.1 µM), for inactives: top-dose activity change, negative = inhibition, hits mostly inhibitors; note: % is set by controls: 0 for no effect and ±100 for the full control effect; nearly all actives have a fitted effect of over 60% in size
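1 nM enzyme complex + cpd, 15 min RT; start with Ub-Rho 150nM final; kinetic fluorescence ex 480/em 540, 6 reads q60 s. Buffer 50mM HEPES pH 7.8, 0.5mM EDTA, 0.1 mg/ml BSA, 1mM TCEP, 0.01% Tween-20.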
ALOX12 inh – Primary qHTS assay for inhibitors of human arachidonate 12S-lipoxygenase (ALOX12): Round 2; Polyunsaturated fatty acid lipoxygenase ALOX12 (Homo sapiens), P18054; purified 12hLO, xylenol orange hydroperoxide absorbance; Potency, µM (highest dose often 108 µM), inactives show at the highest dose activity change, negative = inhibition, hits mostly inhibitors; hit rate 1.1% among 580,000; note: % is set by controls: 0 for no effect and ±100 for the full control effect
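Hydroperoxide product was detected by ferrous iron/xylenol orange as the 573 to 405 nm absorbance ratio. Arachidonic acid at 40 uM (final) was turned over for 30 min at room temperature by 150 nM human 12hLO, pH 7.0 Hepes buffer, after 15 min compound preincubation.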
EPAC2 ag – qHTS for Agonist of cAMP-regulated guanine nucleotide exchange factor 4 (EPAC2): primary screen; Potency, µM (doses to about 154 µM), without a hit: at the top dose activation, actives largely listed as activators; AID 720711, 2013; EPAC2 activation, biochemical qHTS; response scale: 100% = 6.5 mM cAMP response; hit rate 0.079% among 360,000; note: nearly all actives have a fitted effect of over 50% in size
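Exchange assay: 100 nM EPAC2 with 250 nM Rap1B-BODIPY-GDP and 50 uM GDP. Fluorescence (ex 480/em 540 nm) read every 5 min for 30 min at room temperature. Data normalized to 6.5 mM cAMP as agonist control.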
* hit, by the source's call; [ ] = dose if it differs, or a comment. A selection: hits, their analogues and other compounds. The true share with any hit is near 1.3%. Calls come from the whole dose curve; as a rule, active = well fitted curve in the direction sought with a large enough effect; inconclusive = small, poorly fitted or top-dose-only effect, or another doubt; inactive = no such curve, though single readings can be large; an effect the other way counts as inactive or inconclusive. Potency is the fitted concentration of half-maximal effect.

`FC(F)(F)c1ccc2nc([C@H]3CCN(Cc4ccccn4)C3)[nH]c2c1` gave ALOX12 inh 21.9%[176 µM].
`O=C(CS(=O)(=O)c1ccccc1)c1cc2cc(F)ccc2oc1=O` gave EPAC1 antag inconclusive, EPAC1 agonist 2.2%, EPAC2 antag 50.1µM*, USP1-UAF1 inh -24.3% and EPAC2 ag 2.5%.
For CS(=O)(=O)Cc1ccc(C(=O)Nc2ccc(F)cc2F)cc1 the results were ALOX12 inh -9.4%.
`C=C1CCN(C(CC(C)C)C(=O)OC)S(=O)(=O)c2ccccc21` (centres undefined) gave EPAC1 antag -10.5%, EPAC1 agonist -14.2%, EPAC2 antag 0.9%, USP1-UAF1 inh -31.9%, ALOX12 inh -0.2% and EPAC2 ag 1.9%.
For C(=N\Nc1ccccc1)/c1ccc(N2CCOCC2)cc1 the results were EPAC1 antag 9.6%, EPAC1 agonist 2.3%, EPAC2 antag 5.1%, USP1-UAF1 inh -18.0%, ALOX12 inh 14.1µM* and EPAC2 ag 15.3%.
Screening CCC(=O)N(C)C(C)c1cccs1 (centres undefined) returned ALOX12 inh 49.0%.
O=C1Nc2cc(C(=O)NCCCN3CCCC3)ccc2S/C1=C/c1ccccc1F was read as EPAC1 antag -6.1%, EPAC1 agonist -7.6%, EPAC2 antag 1.1%, USP1-UAF1 inh -23.7%, ALOX12 inh 7.3% and EPAC2 ag 11.1%.
Screening C=CCOc1ccccc1CN(C(=O)CCl)c1ccc2c(c1)OCO2 returned EPAC1 antag -19.1%, EPAC1 agonist -13.7%, EPAC2 antag 12.6µM*, USP1-UAF1 inh -21.8%, ALOX12 inh inconclusive and EPAC2 ag 10.5%.
For O=C1CSC(=S)N1/N=C/c1ccc(O)c(O)c1O the results were EPAC1 antag 25.1µM*, EPAC1 agonist -10.4%, EPAC2 antag 19.0%, USP1-UAF1 inh inconclusive and EPAC2 ag 2.9%.
For COc1ccc(F)cc1Nc1cnc2ccc(N(C)Cc3cccnc3)nn12 the results were ALOX12 inh -17.5%[176 µM].
`Cc1c(CCC(=O)NCc2ccccc2)c(=O)oc2cc(O)ccc12` gave ALOX12 inh 23.8%.
Screening O=C(c1cc2ccccc2oc1=O)N1CCN(Cc2ccc(Cl)cc2)CC1 returned ALOX12 inh 6.6%.
For O=C(Cc1cccc2ccccc12)NC(=S)Nc1cccc(C(=O)O)c1 the results were EPAC1 antag -26.7%, EPAC1 agonist 8.8%, EPAC2 antag 3.7%, USP1-UAF1 inh -24.2%, ALOX12 inh 35.5µM* and EPAC2 ag 3.3%.
`CCOC(=O)c1sc(NC(=O)CCCC(=O)O)c(C#N)c1C` gave ALOX12 inh 6.31µM*.
For Cc1ccc2oc(C(=O)Nc3ccc(S(=O)(=O)Nc4nc(C)cc(C)n4)cc3)cc(=O)c2c1 the results were USP1-UAF1 inh -18.0% and ALOX12 inh -25.5%.
Screening CC(=O)c1cccc(NC(=O)CSc2ccc(-c3ccco3)nn2)c1 returned EPAC1 antag 10.0%, EPAC1 agonist -2.4%, EPAC2 antag 16.8%, USP1-UAF1 inh -11.7%, ALOX12 inh inconclusive and EPAC2 ag 4.3%.
Screening O=C1NC(=O)C(=Cc2ccccc2[N+](=O)[O-])S1 returned EPAC1 antag 50.1µM*, EPAC1 agonist 4.7%, EPAC2 antag 79.4µM*, USP1-UAF1 inh inconclusive, ALOX12 inh inconclusive and EPAC2 ag 11.4%.
CO/C=C\C=C/c1nnn(-c2ccc(Cl)cc2)n1 was read as EPAC1 antag -21.3%, EPAC1 agonist -5.1%, EPAC2 antag 14.5%, USP1-UAF1 inh -26.6%, ALOX12 inh 35.5µM* and EPAC2 ag 4.7%.
For Cn1ccc2ccc(C(=O)Nc3nnc(C4CC4)s3)cc21 the results were ALOX12 inh 18.0%.
For Cn1ccnc1C(NC(=O)Cc1n[nH]c(=O)c2ccccc12)c1cccc(F)c1 (centres undefined) the results were ALOX12 inh 16.1%.
For COc1cc(C)c(NC(=O)c2ccc3c(c2)NC(=O)CS3)cc1OC the results were ALOX12 inh 20µM*.
Cc1cccc(N2C(=O)C=CC2=O)c1 was read as EPAC1 antag -0.4%, EPAC1 agonist 6.5%, EPAC2 antag 1.3%, USP1-UAF1 inh -4.5%, ALOX12 inh -11.4% and EPAC2 ag 9.2%.
COc1ccc(-c2cnc3[nH]cc(CC(=O)N4CCN(c5ccccn5)CC4)c3c2)cc1 was read as ALOX12 inh 3.2%[176 µM].
Screening CC1CCc2sc(C(=O)N/N=C3/CCCCc4ccccc43)cc2C1 (centres undefined) returned ALOX12 inh 1.26µM*.
Screening CN(C)c1ccc(CN2CCC3(CC2)COc2ccccc2C(=O)N3)cc1 returned ALOX12 inh 39.8µM*.
For O=S1(=O)C=C(Oc2ccc3ccccc3c2)c2ccccc21 the results were EPAC1 antag -1.3%, EPAC1 agonist 5.1%, EPAC2 antag 25.1µM*, USP1-UAF1 inh -7.8% and EPAC2 ag 10.9%.
Screening CC12CCC(C(=O)Nc3ccccc3)(CC1=O)C2(C)C (centres undefined) returned ALOX12 inh -2.8%.
For O=C1NC(=O)/C(=C/c2cccc3ccccc23)S1 the results were EPAC1 antag inconclusive, EPAC1 agonist -7.7%, EPAC2 antag inconclusive, USP1-UAF1 inh -5.7%, ALOX12 inh -103.9% and EPAC2 ag -6.7%.
For O=C(Oc1c(Cl)cc(Cl)c2cccnc12)c1ccco1 the results were EPAC1 antag -18.9%, EPAC1 agonist 8.7%, EPAC2 antag -15.6%, USP1-UAF1 inh -19.0%, ALOX12 inh 7.08µM* and EPAC2 ag 7.5%.
